Results reported in PubChem BioAssay (NCI).
About 83,000 compounds went through this panel and 20% of them were active in at least one assay; those are over-represented in the sample as a whole.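 Assay: single dose, 48 h. Readout: percent growth (0 = no net growth; negative = cell death). Active: <10.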 Active and inactive are the calls of the source.

The compounds below were run on NCI-H322M lung (assay: NCI-60 one-dose screen, 48 h (100 = growth as untreated, 0 = no growth, -100 = all killed)). Settings: 10 µM unless noted.

SMILES | growth
COC(=O)C1=C(C(=O)OC)C23C=C(C)C1C2=C(C)C1(CC1)[C@@](C)(O)C3=O (some centres not stated) | -9.66% (active)
c1ccc2c(c1)CCN(NCCN1CCCC1)C2 | 98.2% (inactive)
Cc1cc(N(CCNc2ccnc3cc(Cl)ccc23)Cc2cccs2)nc(Cl)n1 | -24.7% (active)
COc1cc(-c2nc(C(=O)Nc3ccc(C)cc3)nn2-c2ccc(F)c(F)c2)cc(OC)c1OC | 96% (inactive)
O=C(Cn1c(=O)ccn(CCCCCCCCOc2ccc(Br)cc2)c1=O)Nc1ccc(Oc2ccc(Cl)cc2)cc1 | 102% (inactive)
Cc1ccc(-c2cc3c(SCC(=O)Nc4cc(C(F)(F)F)ccc4Cl)nccn3n2)cc1 | 31% (inactive)
CCCc1cc2cc(-n3nc(C)c4c3CC(C)(C)CC4=O)cc(NC3CCC(O)CC3)c2c(=O)[nH]1 (configuration not stated) | 58.2% (inactive)
COc1ccc(C(=O)c2cc(OC)c(OC)c(OC)c2)cc1/C=C/C(=O)c1ccc(F)cc1 | 85.5% (inactive)
CC(C)=CCc1cc2c(cc1O)C1=C(C(=O)C3=C(C1=O)S(=O)(=O)CCN3)C(C=C(C)C)O2 (configuration not stated) | -76.2% (active)
CN1CCN(c2nc(NCCNc3ccnc4cc(Cl)ccc34)c3ccccc3n2)CC1 | 21.3% (inactive)
COc1ccc(CCCc2c3[n+](cc4c(OC)c(OC)ccc24)CCc2cc4c(cc2-3)OCO4)cc1 | 96.1% (inactive)
N#Cc1cc2[nH]c3ccc(OC(F)(F)F)cc3c2oc1=O | 93.5% (inactive)
CCN1CCN(CCCN(C[C@H]2Cc3ccccc3CN2)[C@H]2CCCc3cccnc32)CC1 | 79.7% (inactive)
Clc1ccc2c(NCCCNCc3ccc4c(c3)OCO4)ccnc2c1 | 71.8% (inactive)
Cc1cc(N2CCOCC2)nc(N(CCNc2ccnc3cc(Cl)ccc23)Cc2cccs2)n1 | 26.9% (inactive)
CCN1CCN(c2cc(C)nc(N(CCCNc3ccnc4cc(Cl)ccc34)Cc3ccc4c(c3)OCO4)n2)CC1 | 5.48% (active)
COc1cc(-c2cc(-c3ccc(Nc4ccnc5cc(Cl)ccc45)cc3)nc(N3CCOCC3)n2)cc(OC)c1OC | 28.9% (inactive)
COC(=O)C1CCc2sc3ncnc(Nc4cn[nH]c4C(=O)Nc4ccc(CN5CCN(C)CC5)cc4)c3c21 (configuration not stated) | 8.74% (active)
CO/C=C/C(=O)c1cc2cnc3c(=N)cc(NC(=O)C(C)C)c([nH]1)c23 | -13.2% (active)
CCN1CCN(c2nc(C)cc(N(CCNc3ccnc4cc(Cl)ccc34)Cc3ccc4c(c3)OCO4)n2)CC1 | 36.3% (inactive)
N#CC(C#N)=NO | 92.1% (inactive)
C=CC(=O)N(C)[C@H]1C[C@H]2OC(C)(C1OC)n1c3ccccc3c3c4c(c5c6ccccc6n2c5c31)C(=O)NC4 (some centres not stated) | 6.29% (active)
Cc1ccc(NC(=O)NC(=O)CSc2nc3ccccc3nc2C)cc1 | 95.1% (inactive)
C=CCn1c(=O)c2cnc(Nc3ccc(N4CCN(C)CC4)cc3)nc2n1-c1cccc(C(C)(C)O)n1 | 14.1% (inactive)
Clc1ccc2c(NCCNc3nc(N4CCCC4)nc4ccccc34)ccnc2c1 | -7.37% (active)
Clc1ccc(/C=C/c2cc(N3CCOCC3)c3cc(Cl)c(Cl)cc3n2)cc1 | 94.3% (inactive)
Nc1ncnc2c1ccn2-c1cccc(NC(=O)c2ccc(N3CCOCC3)c(C(F)(F)F)c2)c1 | 80.6% (inactive)
CC12O[C@H](C[C@@H](OC(=O)CCC(=O)O)[C@H]1O)n1c3ccccc3c3c4c(c5c6ccccc6n2c5c31)C(=O)NC4=O | 34.3% (inactive)

What follows are compounds tested on HOP-62 NSCLC in the same assay as above. Settings: 10 µM unless noted.

SMILES | growth
C=CCC(=O)N[C@H](/C=C/C(=O)O)Cc1ccc(-c2cc(Cl)cc(Cl)c2)cc1 | 82% (inactive)
CCN1CCN(c2cc(C)nc(N(CCCNc3ccnc4cc(Cl)ccc34)Cc3cccs3)n2)CC1 | -25.4% (active)
COC(=O)CCCNc1c(-c2c(O)c(O)cc3c(O)c(-c4c(C)cc5c(-c6nc7ccccn7c6NCCCC(=O)OC)c(O)c(O)cc5c4O)c(C)cc23)nc2ccccn12 | 37.1% (inactive)
Cn1ncc(Cl)c1-c1cc(C(=O)N[C@H](CN)Cc2ccc(F)c(F)c2)oc1Cl | -49.4% (active)
O=c1[nH]c(N2CCOCC2)nc2scc(-c3ccccc3)c12 | 91.3% (inactive)
Cc1cc2c(-c3nc4ccccn4c3NC3CCCCC3)c(O)c(O)cc2c(O)c1-c1c(C)cc2c(-c3nc4ccccn4c3NC3CCCCC3)c(O)c(O)cc2c1O | 26% (inactive)
CC(C)C1CCC(C)C(C2(C#N)C(N)=NC(N)=C2C#N)C1=O (configuration not stated) | 104% (inactive)
Cc1cc(N2CCCC2)nc(N(CCCNc2ccnc3cc(Cl)ccc23)Cc2ccc3c(c2)OCO3)n1 | -17.4% (active)
[2H]C1([2H])[C@H](C)O[C@H](C)C([2H])([2H])N1c1ccc(NC(=O)c2cccc(-c3ccc(OC(F)(F)F)cc3)c2C)cn1 | 77.7% (inactive)
Cc1cc2c(-c3nc4ccccn4c3NC34CC5CC(CC(C5)C3)C4)c(O)c(O)cc2c(O)c1-c1c(C)cc2c(-c3nc4ccccn4c3NC34CC5CC(CC(C5)C3)C4)c(O)c(O)cc2c1O | 1.34% (active)
CC[C@H](Nc1ncnc2nc[nH]c12)c1nc2cccc(F)c2c(=O)n1-c1ccccc1 | 75.6% (inactive)
COC(=O)C1=C(C(=O)OC)C23C=C(C)C1C2=C(C)C1(CC1)[C@@](C)(O)C3=O (some centres not stated) | -21.7% (active)
c1ccc2c(c1)CCN(NCCN1CCCC1)C2 | 75.4% (inactive)
Cc1cc(N(CCNc2ccnc3cc(Cl)ccc23)Cc2cccs2)nc(Cl)n1 | -29.4% (active)
COc1cc(-c2nc(C(=O)Nc3ccc(C)cc3)nn2-c2ccc(F)c(F)c2)cc(OC)c1OC | 86% (inactive)
O=C(Cn1c(=O)ccn(CCCCCCCCOc2ccc(Br)cc2)c1=O)Nc1ccc(Oc2ccc(Cl)cc2)cc1 | 67.1% (inactive)
Cc1ccc(-c2cc3c(SCC(=O)Nc4cc(C(F)(F)F)ccc4Cl)nccn3n2)cc1 | 43.3% (inactive)
CCCc1cc2cc(-n3nc(C)c4c3CC(C)(C)CC4=O)cc(NC3CCC(O)CC3)c2c(=O)[nH]1 (configuration not stated) | 28.5% (inactive)
COc1ccc(C(=O)c2cc(OC)c(OC)c(OC)c2)cc1/C=C/C(=O)c1ccc(F)cc1 | 95.5% (inactive)
CC(C)=CCc1cc2c(cc1O)C1=C(C(=O)C3=C(C1=O)S(=O)(=O)CCN3)C(C=C(C)C)O2 (configuration not stated) | -52.7% (active)

SMILES | growth
CN1CCN(c2nc(NCCNc3ccnc4cc(Cl)ccc34)c3ccccc3n2)CC1 | 13.7% (inactive)
COc1ccc(CCCc2c3[n+](cc4c(OC)c(OC)ccc24)CCc2cc4c(cc2-3)OCO4)cc1 | 78.6% (inactive)
N#Cc1cc2[nH]c3ccc(OC(F)(F)F)cc3c2oc1=O | 56.6% (inactive)
CCN1CCN(CCCN(C[C@H]2Cc3ccccc3CN2)[C@H]2CCCc3cccnc32)CC1 | 65.2% (inactive)
Clc1ccc2c(NCCCNCc3ccc4c(c3)OCO4)ccnc2c1 | 42.7% (inactive)
Cc1cc(N2CCOCC2)nc(N(CCNc2ccnc3cc(Cl)ccc23)Cc2cccs2)n1 | 19.8% (inactive)
CCN1CCN(c2cc(C)nc(N(CCCNc3ccnc4cc(Cl)ccc34)Cc3ccc4c(c3)OCO4)n2)CC1 | -38.8% (active)
COc1cc(-c2cc(-c3ccc(Nc4ccnc5cc(Cl)ccc45)cc3)nc(N3CCOCC3)n2)cc(OC)c1OC | -39.1% (active)
COC(=O)C1CCc2sc3ncnc(Nc4cn[nH]c4C(=O)Nc4ccc(CN5CCN(C)CC5)cc4)c3c21 (configuration not stated) | 0.169% (active)
CO/C=C/C(=O)c1cc2cnc3c(=N)cc(NC(=O)C(C)C)c([nH]1)c23 | -18.7% (active)
CCN1CCN(c2nc(C)cc(N(CCNc3ccnc4cc(Cl)ccc34)Cc3ccc4c(c3)OCO4)n2)CC1 | -19.8% (active)
N#CC(C#N)=NO | 85.8% (inactive)
C=CC(=O)N(C)[C@H]1C[C@H]2OC(C)(C1OC)n1c3ccccc3c3c4c(c5c6ccccc6n2c5c31)C(=O)NC4 (some centres not stated) | -15.4% (active)
Cc1ccc(NC(=O)NC(=O)CSc2nc3ccccc3nc2C)cc1 | 45% (inactive)
C=CCn1c(=O)c2cnc(Nc3ccc(N4CCN(C)CC4)cc3)nc2n1-c1cccc(C(C)(C)O)n1 | 2.56% (active)
Clc1ccc2c(NCCNc3nc(N4CCCC4)nc4ccccc34)ccnc2c1 | -47.2% (active)
Clc1ccc(/C=C/c2cc(N3CCOCC3)c3cc(Cl)c(Cl)cc3n2)cc1 | 122% (inactive)
Nc1ncnc2c1ccn2-c1cccc(NC(=O)c2ccc(N3CCOCC3)c(C(F)(F)F)c2)c1 | 71.3% (inactive)
CC12O[C@H](C[C@@H](OC(=O)CCC(=O)O)[C@H]1O)n1c3ccccc3c3c4c(c5c6ccccc6n2c5c31)C(=O)NC4=O | 13.5% (inactive)
